Compound activity: PubChem BioAssay, National Center for Advancing Translational Sciences (NCATS)
AmpC detergent = AmpC beta-lactamase inhibition with detergent present; P00811; AmpC hydrolysis of nitrocefin, absorbance 480 nm, 0.01% Triton; Potency, µM (highest dose often 114 µM), without a hit: at the highest dose activity change, negative = inhibition, hits mostly inhibitors; 370,000 compounds, 0.041% hits; AID 485294;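 note: potency is the fitted concentration of half-maximal effect; 0% = no-compound wells and -100% = no-enzyme wells; nearly all actives have a fitted effect of over 25% in size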
Target sequence (P00811 whole entry, looked up): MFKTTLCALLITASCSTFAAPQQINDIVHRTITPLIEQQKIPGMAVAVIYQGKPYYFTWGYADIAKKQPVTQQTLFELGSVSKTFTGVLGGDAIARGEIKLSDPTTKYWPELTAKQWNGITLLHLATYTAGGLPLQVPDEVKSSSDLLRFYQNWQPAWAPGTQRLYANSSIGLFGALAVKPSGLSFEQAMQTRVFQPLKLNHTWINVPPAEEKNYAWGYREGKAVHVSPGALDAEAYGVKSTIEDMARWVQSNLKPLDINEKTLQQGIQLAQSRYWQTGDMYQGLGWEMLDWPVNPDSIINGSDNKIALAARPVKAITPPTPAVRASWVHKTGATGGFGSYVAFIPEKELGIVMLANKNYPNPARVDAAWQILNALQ
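AmpC (5.3 nM in the dispensed reagent) in 20 mM phosphate pH 7.0 with 0.01% (detergent screen) or 0.0001% Triton X-100 was preincubated with compounds for 15 min at room temperature. Nitrocefin was then added from an 800 uM solution, and hydrolysis was followed at 480 nm.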
Shiga toxin inh = Shiga toxin inhibition; Vero cells, Shiga toxin protein synthesis inhibition reporter; inhibition, % at 38.7 µM; 290,000 compounds, 9.2% hits; AID 2315; in the data active = inhibition mostly above about 28%, no sharp cut-off; inactive = mostly below about 43%; note: 0% is about no effect
AmpC inh no detg = AmpC beta-lactamase inhibition without detergent | P00811 | AmpC nitrocefin hydrolysis, absorbance 480 nm, 0.0001% Triton | Potency, µM (highest dose often 57.1 µM), for the others: at the highest dose activity change, negative = inhibition, most hits filed as inhibitors | 330,000 compounds, 0.52% hits;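 note: potency is the fitted concentration of half-maximal effect; plate controls were no compound for no effect and no enzyme for full effect; nearly all actives have a fitted effect of over 20% in size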
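20 mM phosphate pH 7.0 + 0.01% (detergent screen) or 0.0001% Triton X-100; 5.3 nM AmpC reagent; cpd preinc 15 min RT; nitrocefin (800 uM stock) to start; A480 q20 s × 4 min; Activity was normalised to no-enzyme and no-compound control wells.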
AMA1-RON2 inh = disrupts binding of P. falciparum AMA1 to RON2; AlphaScreen AMA1-biotinylated RON2 peptide binding; Potency, µM (series often up to 58.2 µM), without a hit: at the highest dose activity change, negative = inhibition, usual class: inhibitors; 360,000 compounds, 0.2% hits; AID 720542;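 note: potency is the fitted concentration of half-maximal effect; 0% = vehicle wells and -100% = peptide control; nearly all actives have a fitted effect of over 45% in size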
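AMA1 (3D7) with his tag at 25 nM final met compounds first, then biotinylated RON2 peptide at 25 nM; detection used donor plus acceptor beads, 10 µg/mL apiece, read by AlphaScreen after 30 min at room temperature.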
CHX counter = affects cycloheximide protein synthesis inhibition readout, counter-screen | 300,000 compounds, 12% hits | cell reporter, cycloheximide protein synthesis inhibition counterscreen | AID 2314 | max response, %; in the data active = max response mostly above about 13%, no sharp cut-off; inactive = mostly below about 14%; note: read at 38.3 µM for the half of the compounds with a filed dose; 0% is about no effect
SARS PLpro yeast = blocks SARS-CoV papain-like protease in a yeast assay. S. cerevisiae expressing SARS-CoV PLpro, growth rescue. Potency, µM (series often up to 32.9 µM), without a hit: at the top dose activity, positive = growth rescue, usual class: activators. 330,000 compounds, 0.19% hits; calls by dose curve; note: potency is the fitted concentration of half-maximal effect; 0% is about no effect; nearly all actives have a fitted effect of over 55% in size
* hit, by the source's call; ? = inconclusive; · = no result given; + = active, no number; [ ] = remark or other dose. The full list was thinned out, with hits kept by preference. Unless noted, calls come from the whole dose curve; as a rule, active = well fitted curve in the direction sought with a large enough effect; inconclusive = small, poorly fitted or top-dose-only effect, or another doubt; inactive = no such curve, though single readings can be large; an effect the other way counts as inactive or inconclusive.

SMILES | AmpC detergent | Shiga toxin inh | AmpC inh no detg | AMA1-RON2 inh | CHX counter | SARS PLpro yeast
Cc1ccc(NC(=S)N/N=C2\CCCCC2C)cc1 (stereo not given) | -2.1% | 95.0* | -27.1% | 23.6% | 43.5* | -2.6%
O=C(c1ccc(F)cc1F)N1CCCC(c2nc(-c3cccs3)no2)C1 (stereo not given) | -5.0% | 29.2 | 9.8% | 0.0% | 3.4 | 0.5%
CC(C)Oc1cccc(C(=O)NC(=S)Nc2cccnc2)c1 | ? | 39.9 | -12.5% | 53.4% | 32.0* | ?
C/C(Cc1ccccc1)=N\NC(=O)CNC(=O)c1ccccc1 | -12.9% | -7.3 | -13.4% | 17.3% | -0.8 | -21.7%
CCOC(=O)c1ccc(NC(=O)CN2C(=O)CSC2=O)cc1 | 3.4% | 59.3 | -6.3% | 2.3% | 23.3* | 4.5%
O=S(=O)(Nc1ccc2c(c1)oc1ccccc12)N1CCCC1 | 3.9% | 22.3 | -6.8% | -12.0% | 19.9* | -10.1%
O=C(CC(c1ccco1)S(=O)(=O)c1ccccc1)c1ccc(F)cc1 (stereo not given) | -1.3% | 38.9* | -25.8% | 7.9% | 25.0* | -21.8%
Cc1ccccc1NC(=O)Nc1ccc(C(F)(F)F)cc1 | 6.1% | 56.1* | -28.4% | 3.2% | 23.2* | -2.4%
CCC(=O)Nc1nnc(C)s1 | 1.2% | 14.5 | -17.6% | -13.1% | -2.8 | 8.9%
O=C(CN1C(=O)C2C3C=CC(C3)C2C1=O)OCC(=O)c1ccc(Cl)cc1 (stereo not given) | -3.8% | -3.6 | 9.7% | -3.1% | 13.3 | -10.0%
COc1cccc(NC(=O)c2cccc(C)c2[N+](=O)[O-])c1 | -0.6% | 125.4* | -22.1% | -10.0% | 27.6* | 0.6%
COC(=O)c1ccc(CNCC(=O)Nc2ccc(C(=O)OC)cc2)cc1 | 14.9% | -10.9 | 11.5% | 0.0% | 4.2 | 14.3%
CCCCN=C1NN=C(c2cccc([N+](=O)[O-])c2)CS1 | -12.0% | 83.6* | -31.8%[11.4 µM] | 35.4% | 24.3* | 0.0%
COC(=O)c1ccc(-c2nc3ccc(C)cc3o2)cc1 | 6.0% | 154.0* | -8.2% | 12.0% | 76.2* | -5.4%
CCCc1ccc(OCc2nc(-c3ccc(NC(=O)c4ccco4)cc3)no2)cc1 | -0.5% | 56.5 | -29.9% | 0.0% | 47.0* | -6.6%
O=C(O)c1cc(N/N=C/c2ccc3c(c2)OCO3)ccc1Cl | 2.0% | + | -30.9% | 15.9% | 80.1* | 3.6%
Cc1ccc(Cl)cc1NC(=O)C1COc2ccccc2O1 (stereo not given) | -3.2% | 25.8 | -28.9% | 10.9% | 11.0 | -3.0%
CCN1/C(=C2\OC(=S)N(C)C2=O)Sc2ccccc21 | 0.6% | 40.0* | -7.3% | -12.1% | 13.9* | 9.5%
COc1ccc(C(CNC(=O)c2ccc(S(=O)(=O)N(C)C)cc2)N2CCCCC2)cc1 (stereo not given) | ? | 14.2 | -12.8% | 2.8% | -1.2 | 22.6%
O=C(N/N=C/c1ccc(N2CCOCC2)cc1)C1CC1 | 2.8% | 45.2* | -10.0% | 11.6% | 15.3 | 0.3%
CC(C)c1ccc(-n2cnn(-c3ncccc3[N+](=O)[O-])c2=O)cc1 | 2.4% | 77.2* | 4.8% | 3.2% | 33.9* | -1.6%
CCOc1ccc(NC(=O)CC2C(=O)N(CC)C(=S)N2CCN2CCOCC2)cc1 (stereo not given) | -11.1% | -8.0 | 99.5% | -1.3% | -5.2 | 2.3%
CCC/C(=N/NC(=O)c1ccc2c(c1)OCO2)c1cccs1 | 5.2% | 88.7* | -4.0% | 0.0% | 96.4* | 5.3%
CC(NC(=O)c1cc2ccccc2oc1=O)c1ccccc1 (stereo not given) | -7.9% | 47.1* | -2.1% | -0.9% | 19.6* | -11.1%
O=C(NCC1CCCO1)[C@@H]1CSC2c3ccccc3C(=O)N21 (stereo not given in full) | -1.2% | 18.1 | 100.6% | -6.7% | -5.7 | 5.8%
SMILES | AmpC detergent | Shiga toxin inh | AmpC inh no detg | AMA1-RON2 inh | CHX counter | SARS PLpro yeast
O=C(COC(=O)c1n[nH]c2ccccc12)Nc1ccccc1 | -2.4% | 56.9* | -21.6% | -7.0% | 38.9* | -3.2%
Cc1ccc(C(=O)O)cc1N1CCCC1=O | 2.5% | -1.8 | -6.6% | 7.4% | -1.7 | 0.6%
COc1cccc2c(=O)n(CC(=O)Nc3ccc(F)cc3F)ccc12 | ? | 8.8 | 25.1µM* | -0.3% | -3.3 | 3.1%
N#C/C(=C\c1cn(CCOc2ccccc2)c2ccccc12)C(=O)NCC1CCCO1 (stereo not given) | -12.1% | -25.2 | 63.9% | -21.5% | 29.4* | -5.2%
COc1cc(C(=S)N2CCOCC2)cc(OC)c1OC(=O)c1cccc(C)c1 | ? | -11.4 | 121.3% | -11.5% | -1.6 | 7.8%
Cc1nnsc1C(=O)N/N=C/c1c(F)cccc1Cl | 0.9% | -16.0 | -19.2% | 9.0% | 7.0 | 0.2%
CC(=O)NC1CC2CCC(C1)N2Cc1ccc(C)cc1 (stereo not given) | -15.9% | -15.6 | -24.2% | -7.3% | -3.3 | -2.9%
Cc1ccccc1Oc1ccc2c(c1)[C@@H]1C[C@H](N(C)C(=O)c3ccco3)[C@H]([C@H](C)O)C(=O)N1CC2 | · | · | · | -17.3% | · | ·
C/C(=N\NC(=O)c1ccc(Cl)cc1)c1cccc(NC(=O)C(C)C)c1 | 4.5% | 23.7 | -30.3% | 69.9% | 16.7* | 2.0%
COc1ccc(N(CCCN2C(=O)c3cccc4cccc(c34)C2=O)C(=O)c2cccs2)cc1 | ? | -9.1 | -22.8% | 14.7% | 1.5 | ?
Cc1ccc(S(=O)(=O)N/N=c2\oc3ccccc3cc2C(=O)Nc2cccc(C)c2)cc1 | -20.7% | 70.9* | -23.6% | · | 61.9* | 0.0%
O=C1NC(c2cccs2)Nc2ccccc21 (stereo not given) | -3.2% | 37.9* | -20.5% | 0.0% | 20.7* | 0.9%
CCCc1ccc2oc(C(=O)N3CCCC3)c(C)c2c1 | -12.1% | · | 19.9% | 10.0% | 29.6* | -6.1%
Cc1noc(C(=O)Nc2cccnc2)c1Cl | -15.1% | -8.5 | -21.7% | 0.0% | -5.7 | -3.9%
Cc1cccc(N2CCN(C(=O)c3cccs3)CC2)c1C | ? | -9.0 | -8.2% | -5.7% | -3.3 | -6.6%
CCOC(=O)c1sc(NC(=O)c2ccc(Br)o2)cc1C | ? | 124.5* | -46.2% | 5.9% | 46.6* | -0.5%
CC(OC(=O)c1c2c(nc3ccccc13)/C(=C\c1ccc3c(c1)OCO3)CCC2)C(=O)Nc1ccc(S(N)(=O)=O)cc1 (stereo not given) | ? | 48.9* | -34.1% | -6.4% | 41.7* | 19.9%
O=S(=O)(c1ccccc1)c1ccc(N2CCCCCC2)cc1 | -1.3% | · | -10.8% | -1.4% | 20.8* | -0.9%
CC(/C=C/c1ccc2c(c1)OCO2)=N/NC(=O)c1cccnc1 | ? | 62.0* | -20.6% | 72.5% | 23.4* | 2.2%
Cc1ccc(NC(=O)Nc2ccc3c(c2)N(C)C(=O)CS3)nc1 | -10.4% | 42.6 | -22.6% | -25.5% | -1.4 | -5.1%
CC1=NN(C(=O)c2cccnc2)C(O)(C(F)(F)F)C1 (stereo not given) | 3.9% | -10.5 | -8.2% | 33.2% | -0.8 | -2.3%
